Assay outcomes (PubChem BioAssay)
KCNQ2 pot: potentiators of rat KCNQ2 potassium channel. CHO-K1 KCNQ2, FluxOR thallium flux fluorescence; active compounds read high. AID 2239. 310,000 compounds, 0.54% hits. B-score at 10 µM;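 active = fluorescence ratio B-score at least 3 SD of library B-scores, with initial fluorescence B-score within 3 of them, cut at about 5.3 in these data; same plate scores as AID 2156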;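 note: B-score of peak minus minimum over baseline fluorescence ratio after K+ and Tl+ stimulus; positive B-score means potentiation of KCNQ2 with more thallium influx and brighter signal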
KCNQ2 inh: blocks the rat KCNQ2 potassium channel. CHO-K1 KCNQ2, FluxOR thallium flux, 20 min; active compounds read low. 310,000 compounds, 1.1% hits. B-score at 10 µM;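 active = fluorescence ratio B-score at most minus 3 library SDs, with starting brightness B-score within 2 library SDs, cut at about -5.5 in these data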
KCNQ2 block conf: confirmation of rat KCNQ2 potassium channel inhibitors. activity change, negative = inhibition, % at 10 µM. KCNQ2-expressing cells, thallium flux, inhibition; active compounds read low. 1,000 compounds, 57% hits. shares compounds with KCNQ2 inh;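 note: 0% = vehicle wells and values are ratio percent relative to vehicle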
KCNQ1 spec: selectivity of KCNQ2 inhibitors against human KCNQ1; AID 493026; activity change, negative = inhibition, % at 10 µM; 1,000 compounds, 15% hits; KCNQ1-expressing cells, FluxOR thallium flux fluorescence; active compounds read low; shares compounds with KCNQ2 inh;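 active = activity change at least 3 SD of negative controls below their mean in both duplicate wells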;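 note: CHO cells stably transfected with KCNQ1 and depolarized by potassium stimulus; peak minus minimum fluorescence over baseline after thallium addition; 0% = vehicle negative control and -100% = blank without thallium stimulus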
Target sequence (P51787 whole entry, looked up): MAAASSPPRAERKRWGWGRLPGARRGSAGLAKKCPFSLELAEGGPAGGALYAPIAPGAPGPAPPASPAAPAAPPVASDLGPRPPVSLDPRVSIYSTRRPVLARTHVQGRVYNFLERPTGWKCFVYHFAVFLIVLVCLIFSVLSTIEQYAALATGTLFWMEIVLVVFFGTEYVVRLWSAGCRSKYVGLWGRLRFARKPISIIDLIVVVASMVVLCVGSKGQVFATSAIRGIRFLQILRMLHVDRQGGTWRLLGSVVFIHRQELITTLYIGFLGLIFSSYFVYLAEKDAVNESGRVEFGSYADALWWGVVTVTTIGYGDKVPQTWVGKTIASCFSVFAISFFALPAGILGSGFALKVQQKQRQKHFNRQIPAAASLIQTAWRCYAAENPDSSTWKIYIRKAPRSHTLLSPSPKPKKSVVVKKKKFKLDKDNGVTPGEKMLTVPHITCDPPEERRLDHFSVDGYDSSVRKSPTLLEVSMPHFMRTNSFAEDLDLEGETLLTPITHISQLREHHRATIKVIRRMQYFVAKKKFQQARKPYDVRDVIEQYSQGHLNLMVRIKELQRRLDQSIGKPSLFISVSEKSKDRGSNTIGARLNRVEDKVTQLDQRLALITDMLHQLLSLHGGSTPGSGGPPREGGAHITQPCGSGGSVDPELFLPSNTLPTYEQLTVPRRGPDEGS
CHO Tl ctr: counter-screen for KCNQ2 inhibitors: effect in parental CHO cells; thallium flux counter-screen; active compounds read low; shares compounds with KCNQ2 inh; 1,000 compounds, 14% hits; AID 493029; activity change, % at 10 µM;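 note: 0% = vehicle negative controls with stimulus buffer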
KCNQ2 patch conf: confirmation of rat KCNQ2 potassium channel inhibitors. KCNQ2-expressing cells, automated patch clamp current. calls only at 10 µM. 550 compounds, 49% hits. shares compounds with KCNQ2 inh
* marks the source's active call; other numbers are inactive results; i = inactive; nt = no result given; + = active, no number. Only some compounds are listed: those with a hit (about 1.6% of all), similar ones and a draw of the others. Unless noted, the rule behind the calls is not given here.

SMILES | KCNQ2 pot | KCNQ2 inh | KCNQ2 block conf | KCNQ1 spec | CHO Tl ctr | others
Cc1ccc(S(=O)(=O)NCc2ccccc2)s1 | 0.09 | i | nt | nt | nt
CN(CCO)c1cnccn1 | 0.18 | i | nt | nt | nt
Cc1ccc(C2=NN(CC(=O)NCCC(C)C)C(=O)CC2)cc1 | nt | i | nt | nt | nt
Cc1ccc(Cc2c(C)[nH]c(=S)[nH]c2=O)cc1 | nt | i | nt | nt | nt
COc1ccc(OC)c(CCNC(=O)CCCC(=O)n2ncc3cc(C)ccc32)c1 | 1.2 | i | nt | nt | nt
Cc1cc(N2CCOCC2)nc(SCc2ccc(Cl)cc2Cl)n1 | 3.22 | i | nt | nt | nt
CC(C)(C)C1=CC(O)(c2ccccc2)C=C(C(C)(C)C)C1=O | 4.45 | i | nt | nt | nt
CCC1C(=NO)C(CC)C(c2ccccc2)NC1c1ccccc1 (configuration not stated) | -9.42 | -9.42* | -39.0%* | i | i | KCNQ2 patch conf=i
CS(=O)(=O)N(CC(=O)NCCSCc1ccccc1Cl)c1ccc(F)cc1 | nt | i | nt | nt | nt
O=C(c1ccc(Cl)c([N+](=O)[O-])c1)N1CCN(Cc2ccc3c(c2)OCO3)CC1 | nt | i | nt | nt | nt
COc1ccc(-c2nc(C#N)c(N3CCC(C)CC3)o2)cc1 | nt | i | nt | nt | nt
N#C/C(=C\c1cccnc1)C(=O)Nc1ccc(Cl)cc1 | nt | i | nt | nt | nt
COc1ccc(CNn2c(-c3ccccc3F)nc3ccccc3c2=O)cc1OC | nt | i | nt | nt | nt
C=CCn1c(CSCc2ccc(C)cc2)nnc1SCC(=O)NCc1ccccc1 | -8.42 | -8.42* | -22.0%* | i | i | KCNQ2 patch conf=+
Clc1ccc(-c2csc3ncnc(Cl)c23)cc1 | 0.92 | i | nt | nt | nt
COC(=O)c1cc(-c2ccc(S(=O)(=O)N3CCCCC3)cc2)c(C(F)(F)F)s1 | 0.49 | i | nt | nt | nt
O=C(Oc1ccc2ccccc2c1Br)N1CCCCCC1 | -6.66 | -6.66* | i | i | i
COc1ccccc1CCNC(=O)C(=O)NCC1OCCN1S(=O)(=O)c1ccc([N+](=O)[O-])cc1 (configuration not stated) | nt | i | nt | nt | nt
COc1ncnc(-c2ccccc2)c1-c1ccccc1 | nt | i | nt | nt | nt
Cc1cccc(NC(=O)c2ccccc2OCC(=O)c2ccccc2)c1 | -8.23 | -8.23* | i | i | i
O=c1[nH]c2ccccc2c2cn(-c3ccccc3)nc12 | 0.24 | i | nt | nt | nt
CNC(=O)c1ccc(-c2sc3nc(N4CCOCC4)c4c(c3c2N)CCCC4)o1 | -9.53 | -9.53* | -22.0%* | i | i | KCNQ2 patch conf=i
CC(C)(C)c1ccc(OCCNCc2ccccc2)cc1 | nt | i | nt | nt | nt
COc1ccccc1C(=O)Nc1c(-c2ccccc2)nc2ccccn12 | -7.32 | -7.32* | i | i | i
CC(C)[C@H](NC(=O)OCc1ccccc1)C(=O)OCC(=O)NCCc1ccccc1 | -7.07 | -7.07* | i | i | i
SMILES | KCNQ2 pot | KCNQ2 inh | KCNQ2 block conf | KCNQ1 spec | CHO Tl ctr | others
O=C(NCC(c1cccs1)N1CCc2ccccc21)c1ccccc1 (configuration not stated) | nt | i | nt | nt | nt
O=S(=O)(NCCOc1ccccc1Cl)c1ccc2oc3ccccc3c2c1 | -6.78 | -6.78* | i | i | i
O=C(CNC(=O)c1ccc(Br)o1)NC1CCCCC1 | 0.12 | i | nt | nt | nt
CN1CCN(CC(=O)N2CCn3c4c(c5cc(C6CCCCC6)ccc53)CCCC42)CC1 (configuration not stated) | -12.6 | -12.6* | -30.5%* | i | i | KCNQ2 patch conf=i
Cn1c(SCC(=O)N2c3ccccc3Sc3ccccc32)nc2ccccc21 | nt | i | nt | nt | nt
C=CCn1c(-c2csc(-c3ccccc3)n2)n[nH]c1=S | 0.16 | i | nt | nt | nt
COc1ccccc1N1CCN(/N=C/c2cc(Br)ccc2F)CC1 | -10.5 | -10.5* | -17.5%* | i | i | KCNQ2 patch conf=i
O=C(OCc1ccccc1)N1CCCC1/C=C/CN1CCOCC1 (configuration not stated) | nt | i | nt | nt | nt
CCc1ccc(O)c(N=Cc2ccccc2O)c1 | nt | i | nt | nt | nt
CCOC(=O)CNc1c(-c2ccc(OC)cc2)nc2ccc(Cl)cn12 | -8.94 | -8.94* | -28.0%* | i | i | KCNQ2 patch conf=+
CC(C)(C)n1nnnc1C(c1cccs1)N1CCCC2(CCCCC2)C1 (configuration not stated) | -7.45 | -7.45* | -33.0%* | -38.5%* | -30.5%* | KCNQ2 patch conf=i
Cc1cccc(OCC(=O)Nc2ccccc2C(F)(F)F)c1 | nt | i | nt | nt | nt
COc1cc(C(=O)NCC(c2cccs2)N2CCc3ccccc32)cc(OC)c1OC (configuration not stated) | -8.68 | -8.68* | i | i | i
Cc1nn(C)c(Oc2cccc(Cl)c2)c1C#N | nt | i | nt | nt | nt
Cc1noc(C)c1-c1nc(CS(=O)(=O)c2ccc(F)cc2)no1 | nt | i | nt | nt | nt
COc1ccc(CNC(=O)CN(Cc2ccc(Cl)cc2)S(=O)(=O)c2ccccc2)cc1 | -7.45 | -7.45* | -29.5%* | i | i | KCNQ2 patch conf=i
O=C(O)Cc1sc(Nc2cccc3ccccc23)nc1-c1ccc(Cl)cc1 | -8.23 | -8.23* | i | i | i
CC1=C(C(=O)Nc2ccccc2)C(c2ccco2)C(C#N)=C(SCC(=O)OC(C)C)N1 (configuration not stated) | 0.08 | i | nt | nt | nt
Cc1sc2ncn(CC(=O)N3CCN(c4ccccc4)CC3)c(=O)c2c1S(=O)(=O)N1CCOCC1 | 1.69 | i | nt | nt | nt
Cn1ccnc1C(OC(=O)c1ccccc1)C(F)(F)F (configuration not stated) | 0.01 | i | nt | nt | nt
Cc1cc(Cl)c(S(=O)(=O)NC2CCCC2)cc1OCC(=O)NC1CCCCC1 | 0.41 | i | nt | nt | nt
CCCN1CCN(CCCNC(=O)C(CC)n2nc(C)n3c(cc4occc43)c2=O)CC1 (configuration not stated) | nt | i | nt | nt | nt
O=C(CSc1nc(-c2ccccc2)c(-c2ccccc2)o1)NCCCO | 1.51 | i | nt | nt | nt
CCC(C)N(C(=O)COC(=O)COc1c(C)cc(C)cc1C)C1CCS(=O)(=O)C1 (configuration not stated) | 0.21 | i | nt | nt | nt
CCN1CCN(S(=O)(=O)c2ccc(Oc3ccccc3OC)cc2)CC1 | nt | i | nt | nt | nt
SMILES | KCNQ2 pot | KCNQ2 inh | KCNQ2 block conf | KCNQ1 spec | CHO Tl ctr | others
COC(=O)c1ccc(NC(=O)Cn2nc(C(=O)Nc3ccc(C)cc3)ccc2=O)cc1 | 0.07 | i | nt | nt | nt
CS(=O)(=O)c1ccc(C(=O)N(CCc2ccccc2)Cc2ccccc2)cc1 | nt | i | nt | nt | nt
CC(NC(=O)CCC(=O)c1ccccc1)c1ccc(F)cc1 (configuration not stated) | -8.77 | -8.77* | i | i | i
Cc1cc(=O)c2cc(Br)ccc2[nH]1 | nt | i | nt | nt | nt
Cc1ccc(C)c(NC(=O)Cc2coc3cc4c(cc23)CCC4)c1 | 0.76 | i | nt | nt | nt
COc1cccc(/C=C2\SC(=S)N(N3CCOCC3)C2=O)c1OC | -8.59 | -8.59* | -34.5%* | i | i | KCNQ2 patch conf=i
N#Cc1nc(COc2ccccc2)oc1N1CCC(Cc2ccccc2)CC1 | -11.1 | -11.1* | -29.5%* | i | i | KCNQ2 patch conf=i
CCN(c1ccc(OC)cc1)S(=O)(=O)N1CCCC(C(=O)NCc2ccccc2Br)C1 (configuration not stated) | -10.1 | -10.1* | i | i | i
